Results filed as inconclusive are left out. Activity calls are given as the source filed them. Calls follow the shape of the dose curve; as a rule, active = well fitted cell-killing curve with a large enough effect; inconclusive = small, poorly fitted or top-dose-only effect, or effect the other way; inactive = no such curve, though single readings can be large or run the other way.

Experiment [1] can be described thus: Quantitative High-Throughput drug screen in 47 multiple myeloma cell lines against the NCATS MIPE library collection: OCIMY1_PLB cell viability assay (AID 1918979). Also: nearly all actives have a fitted effect of over 35% in size. Put shortly: (§1)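 ATP-based luminescence (CellTiter-Glo, 5 min RT incubation) quantified surviving cells following two days' treatment with MIPE 4.0 agents at 37 °C, 5% CO2.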
Experiment [2] is described as follows: Quantitative High-Throughput drug screen in 47 multiple myeloma cell lines against the NCATS MIPE library collection: MM1R_ATCC cell viability assay (AID 1918981). Also: nearly all actives have a fitted effect of over 35% in size. The gist of the method:
as §1

Experiment [3] is described as follows: Quantitative High-Throughput drug screen in 47 multiple myeloma cell lines against the NCATS MIPE library collection: KMS28PE_JCRB cell viability assay (AID 1918983). Also: nearly all actives have a fitted effect of over 35% in size. Put shortly: as §1
The nature of experiment [4]: Quantitative High-Throughput drug screen in 47 multiple myeloma cell lines against the NCATS MIPE library collection: L363_DSMZ cell viability assay (AID 1918984). Also: nearly all actives have a fitted effect of over 40% in size. The conditions noted are these: L363 myeloma viability, CellTiter-Glo ATP luminescence, 48 h; viability (% of control): at 45.8 µM (top of the series). Put shortly: as §1
(In general: ATP-based viability assays read luminescence as a measure of living cells.)

Experiment [5] can be described thus: Quantitative High-Throughput drug screen in 47 multiple myeloma cell lines against the NCATS MIPE library collection: OCIMY7_PLB cell viability assay (AID 1918987). Also: nearly all actives have a fitted effect of over 65% in size. The conditions noted are these: OCI-MY7 myeloma viability, CellTiter-Glo ATP, 48 h; viability (% of DMSO): at 45.8 µM (top of the series). The gist of the method: as §1
Experiment [6] in a line: Quantitative High-Throughput drug screen in 47 multiple myeloma cell lines against the NCATS MIPE library collection: OPM1_PLB cell viability assay (AID 1918989). Also: nearly all actives have a fitted effect of over 40% in size. The gist of the method: as §1
Experiment [7] can be described thus: Quantitative High-Throughput drug screen in 47 multiple myeloma cell lines against the NCATS MIPE library collection: MM1S_ATCC cell viability assay (AID 1918980). Also: nearly all actives have a fitted effect of over 45% in size. Put shortly: as §1
The nature of experiment [8]: Quantitative High-Throughput drug screen in 47 multiple myeloma cell lines against the NCATS MIPE library collection: OCIMY5_PLB cell viability assay (AID 1918988). Also: nearly all actives have a fitted effect of over 65% in size. Put shortly:
as §1

Experiment [9] can be described thus: Quantitative High-Throughput drug screen in 47 multiple myeloma cell lines against the NCATS MIPE library collection: LP1_DSMZ cell viability assay (AID 1918982). Also: nearly all actives have a fitted effect of over 35% in size. The gist of the method:
as §1

The nature of experiment [10]: Quantitative High-Throughput drug screen in 47 multiple myeloma cell lines against the NCATS MIPE library collection: KMS34_JCRB cell viability assay (AID 1918985). Also: nearly all actives have a fitted effect of over 40% in size. Put shortly: as §1
Potency is read from the fitted curve at half-maximal effect.

Turning to `CCCCCCCCCCCCCC(=O)N[C@H](CO)[C@H](O)c1ccc([N+](=O)[O-])cc1`, in experiment [1], the Potency result is “inactive”. Moreover, the Potency in experiment [2] was 18.7 µM (active); in [3] it was 16.6 µM (active); in experiment [4], 16.6 µM (active); in experiment [5] it was 16.6 µM (active); in experiment [6], 26.4 µM (active).

Turning to `CC(=O)O[C@]1(C(C)=O)CC[C@H]2[C@@H]3C=C(Cl)C4=CC(=O)[C@@H]5C[C@H]5[C@]4(C)[C@@H]3CC[C@@]21C`, the Potency result in experiment [1] is “inactive”. The Potency in [7] was 7.43 µM (active); in experiment [5] it was 9.35 µM (active); in [8], 23.5 µM (active).

As to `CCC(C)SSc1ncc[nH]1` (centres undefined), the Potency in experiment [1] is 8.33 µM (active); in experiment [2], 5.26 µM (active); in experiment [9], 8.33 µM (active); in experiment [4] it was 2.96 µM (active); in experiment [10], 4.18 µM (active); in experiment [5] it was 3.72 µM (active). Further, the results for the Potency in [8] and in [6] were 5.26 µM (active) and 3.72 µM (active), respectively.

On to `COc1nccc(-c2c(-c3ccc(F)cc3)ncn2C2CCC(O)CC2)n1` (centres undefined), for which the Potency result in [1] and in [5] was “inactive” each time. Moreover, the Potency in experiment [7] was 4.69 µM (active); in experiment [6] it was 10.5 µM (active).

With `CNc1nc(Nc2ccc(C(=O)N3CCOCC3)cc2OC)ncc1Cl`, the Potency entry in [1], in experiment [3], in experiment [5] and in experiment [6] was “inactive” throughout. Besides, the Potency in [2] was 5.9 µM (active); in experiment [8], 14.8 µM (active).

With `CC(C)(OCc1nn(Cc2ccccc2)c2ccccc12)C(=O)O`, the Potency entry in [1], in experiment [10] and in [6] was “inactive” throughout. Further, in [7], the Potency is 13.2 µM (active).

Consider `Cc1ccc(C2=Nc3ccc(Cl)cc3OC2)cc1`, for which the Potency result in [1], in experiment [2] and in experiment [3] was “inactive” each time. The values for the Potency in experiment [10], in [5] and in experiment [6] were 6.62 µM (active), 1.32 µM (active) and 10.5 µM (active), respectively.

Regarding `CCC(c1ccc(O)cc1)C(CC)c1ccc(O)cc1` (centres undefined), the Potency result in experiment [1] and in experiment [4] was “inactive” each time. Besides, the Potency in experiment [7] is 4.69 µM (active); in [8] it was 3.32 µM (active).

Turning to `COC(=O)[C@H](c1ccccc1Cl)N1CCc2sccc2C1`, the Potency result in experiment [1], in experiment [2] and in experiment [3] was “inactive” throughout. In experiment [5], the Potency was 20.9 µM (active).

With `CC(C)(C)c1nc(-c2cccc(NS(=O)(=O)c3c(F)cccc3F)c2F)c(-c2ccnc(N)n2)s1`, the Potency entry in experiment [1] is “inactive”. Also, the Potency in experiment [7] is 16.6 µM (active); in experiment [4], 16.6 µM (active); in [5], 0.209 µM (active); in [8] it was 1.32 µM (active); in experiment [6], 18.7 µM (active).

Turning to `NCC1CCC(C(=O)O)CC1` (centres undefined), the Potency result in experiment [1], in experiment [2], in experiment [4], in experiment [10] and in [6] was “inactive” in each case.

In the case of `NC[C@H]1O[C@H](O[C@@H]2[C@@H](O)[C@@H](O[C@H]3O[C@H](CO)[C@@H](O)[C@H](N)[C@@H]3O)[C@H](N)C[C@@H]2N)[C@H](O)[C@@H](O)[C@H]1O`, the Potency entry in experiment [1], in experiment [2], in experiment [9], in experiment [3], in [4] and in experiment [10] was “inactive” throughout. Also, the Potency entry in [6] was “inactive”.

As to `CN1CCN2c3ncccc3Cc3ccccc3C2C1` (centres undefined), the Potency entry in [1], in [2], in experiment [9], in experiment [3], in experiment [10] and in experiment [6] was “inactive” in each case.

For the compound `COc1cc2c(cc1OC)[C@@H]1Cc3ccc(OC)c(OC)c3CN1CC2`, the Potency entry in experiment [1] was “inactive”. Further, the Potency was 2.96 µM (active) in experiment [7] and 5.9 µM (active) in experiment [8].

As for `CN[C@@H]1[C@@H](O)[C@@H](O[C@@H]2[C@@H](O)[C@H](O[C@H]3O[C@H](CN)[C@@H](O)[C@H](O)[C@@H]3O)[C@@H](N)C[C@@H]2NC(=O)[C@@H](O)CN)OC[C@]1(C)O`, the Potency result in experiment [1], in experiment [2], in [9], in experiment [3], in experiment [5] and in [6] was “inactive” each time.

Regarding `CNC(=O)[C@H](CC1=CN=C2C=CCC=C12)NC(=O)[C@@H](CC(=O)NO)CC(C)C`, the Potency result in [1] and in experiment [6] was “inactive” throughout. Also, the Potency in [7] is 3.32 µM (active); in [4], 0.059 µM (active).

Take `O=C(NCCCCN1CCOCC1)c1cc2ccccc2o1`: the Potency entry in experiment [1], in [2], in experiment [9], in experiment [3], in experiment [10] and in experiment [6] was “inactive” each time.

For `COc1ccnc(CS(=O)c2nc3ccc(OC(F)F)cc3[nH]2)c1OC` (centres undefined), the Potency entry in experiment [1], in experiment [2], in [9], in [3], in experiment [10] and in experiment [8] was “inactive” in each case.

Regarding `N#CC(c1ccnc(NCCc2cccnc2)n1)c1nc2ccccc2s1` (centres undefined), the Potency result in experiment [1] is “inactive”. For the same compound, the Potency is 18.7 µM (active) in experiment [2]; 4.69 µM (active) in [4]; 14.8 µM (active) in [10]; 2.96 µM (active) in experiment [5]; 13.2 µM (active) in experiment [8]; 14.8 µM (active) in experiment [6].

Turning to `CC(C)(CO)[C@@H](O)C(=O)NCCC(=O)O`, the Potency result in [1], in experiment [7], in [5], in [8] and in [6] was “inactive” throughout.

In the case of `O=C(c1ccc(C(=O)N2CCC(N3CCCC3)CC2)c(Nc2ccccc2)c1)N1CCC(N2CCCC2)CC1`, the Potency entry in experiment [1], in [2], in [9], in [4] and in experiment [6] was “inactive” each time.

Turning to `C[C@H]1O[C@@H](n2cc(F)c(=O)[nH]c2=O)[C@H](O)[C@H]1O`, the Potency result in [1] and in experiment [3] was “inactive” throughout. In addition, the Potency in [2] is 14.8 µM (active); in experiment [6], 11.8 µM (active).

As for `CNC(=O)c1cc(COc2nnc(Nc3ccc(Cl)cc3)c3ccoc23)ccn1`, the Potency in experiment [1] is 23.5 µM (active); in experiment [8] it was 20.9 µM (active). Moreover, the Potency entry in experiment [7] and in experiment [6] was “inactive” each time.

On to `Cc1cc2nc3c(=O)[nH]c(=O)nc-3n(CC(O)C(O)C(O)CO)c2cc1C` (centres undefined), for which the Potency entry in [1] and in experiment [7] was “inactive” each time. The results for the Potency in [3] and in experiment [6] were 0.0833 µM (active) and 18.7 µM (active), respectively.

Source of the values: PubChem BioAssay (NCATS).
